# Assay results reported in PubChem BioAssay AID485346 (Sanford-Burnham Center for Chemical Genomics, 2010).
# In all, about 330,000 compounds went through this assay and about 10,000 (3%) were called active. What follows is part of a selection rich in actives, with near analogues and random picks from the rest. A number with no mark means an inactive call.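 The calls were made as follows: active = inhibition of at least 50% at 8 µM in the primary screen; inactive = the rest.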
# Target: Protein Mdm4 (Homo sapiens) + E3 ubiquitin-protein ligase Mdm2 (Homo sapiens) (UniProt O15151+Q00987)
# Experiment: inhibitors of human Mdm2-MdmX association, primary screen, cell-based, luminescence, split luciferase, SaOS-2, uHTS (AID 485346)
# Conditions: SaOS-2 split-luciferase Mdm2/MdmX complementation, at 8 µM, hits give high values
# Chain of Protein Mdm4 (Homo sapiens) + E3 ubiquitin-protein ligase Mdm2 (Homo sapiens) (O15151 whole entry, looked up): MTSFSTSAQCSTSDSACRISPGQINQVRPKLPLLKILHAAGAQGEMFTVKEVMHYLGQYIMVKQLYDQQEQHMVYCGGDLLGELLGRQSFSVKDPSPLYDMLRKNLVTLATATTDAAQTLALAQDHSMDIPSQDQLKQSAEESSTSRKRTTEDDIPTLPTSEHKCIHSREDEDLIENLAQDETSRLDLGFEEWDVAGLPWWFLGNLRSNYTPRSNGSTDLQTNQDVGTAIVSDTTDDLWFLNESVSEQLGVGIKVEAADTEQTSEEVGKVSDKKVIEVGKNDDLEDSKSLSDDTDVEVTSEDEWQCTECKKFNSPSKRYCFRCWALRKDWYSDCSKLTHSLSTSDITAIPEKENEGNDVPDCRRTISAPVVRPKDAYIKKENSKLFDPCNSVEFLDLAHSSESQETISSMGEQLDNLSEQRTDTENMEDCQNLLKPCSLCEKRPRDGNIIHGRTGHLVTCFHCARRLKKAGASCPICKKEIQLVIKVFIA
# Chain of Protein Mdm4 (Homo sapiens) + E3 ubiquitin-protein ligase Mdm2 (Homo sapiens) (Q00987 whole entry, looked up): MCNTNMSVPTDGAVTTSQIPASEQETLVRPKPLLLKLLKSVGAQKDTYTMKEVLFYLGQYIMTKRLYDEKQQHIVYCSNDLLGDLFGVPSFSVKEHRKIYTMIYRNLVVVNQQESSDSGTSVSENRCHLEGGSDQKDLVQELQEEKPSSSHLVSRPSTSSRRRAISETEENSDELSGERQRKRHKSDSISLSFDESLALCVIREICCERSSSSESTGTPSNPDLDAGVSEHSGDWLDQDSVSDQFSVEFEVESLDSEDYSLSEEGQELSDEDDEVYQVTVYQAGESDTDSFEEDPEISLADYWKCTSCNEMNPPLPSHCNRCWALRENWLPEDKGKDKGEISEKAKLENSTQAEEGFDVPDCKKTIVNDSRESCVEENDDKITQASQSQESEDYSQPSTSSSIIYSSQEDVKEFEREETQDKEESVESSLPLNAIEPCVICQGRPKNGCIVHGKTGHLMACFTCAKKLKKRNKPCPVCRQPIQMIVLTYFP
row,Structure (SMILES),inhibition
1,Cc1cc(NCc2cccnc2)no1,0.68%
2,Cc1ccccc1C(OCCN(C)C)C1CCCCC1 (stereo unspecified),25.8%
3,CCCCCCCCn1c2c(c(=N)c3c1CCC3)CCCC2,87% (active)
4,CCC(=O)c1ccc(OCC(O)Cn2nc(C)c(C(C)=O)c2C)cc1 (stereo unspecified),4.82%
5,CC1C(=O)NC(=O)C1c1ccccc1 (stereo unspecified),10.9%
6,O=C(COC(=O)c1ccc(Br)o1)NC12CC3CC(CC(C3)C1)C2,15.9%
7,COc1ccc(/C=C/c2nnc(NC(=O)C(C)C)s2)cc1,18.7%
8,COc1cc(C2C(C#N)=C(N)Oc3n[nH]c(-c4ccccn4)c32)cc(OC)c1OC (stereo unspecified),1.17%
9,Cn1nc(-c2ccccc2)c(CO)c1Sc1ccccc1,8.85%
10,C/C(=N\NC(=O)c1ccccc1F)c1ccccn1,64.2% (active)
11,Cc1cn(COC/C=C/c2ccccc2)c(=O)[nH]c1=O,7.02%
12,O=C(CN1C(=O)CSC1=O)N1CCCC(Nc2ccc(F)cc2)C1 (stereo unspecified),5.11%
13,COc1cccc(CNc2nc(C(F)(F)F)nc3ccccc23)c1,31.6%
14,Cc1ccc(NC(=O)c2cc3ccccc3o2)cc1,-218%
15,O=C1NC2(CCCCC2)N=C1c1ccccc1,4.91%
16,CCOc1ccc(-n2cnc3c(=O)[nH]c(N)nc32)cc1,-4.14%
17,O=C(/C=C/c1ccc(Cl)cc1Cl)c1cccnc1,17.5%
18,COc1ccc(C2CC(c3cccs3)=NN2c2ccc(F)cc2)cc1OC (stereo unspecified),-3.01%
19,CCCNc1c(N)c(=O)c1=O,12.6%
20,Cc1csc2ncc(C(=O)N(Cc3ccccc3)c3ccccn3)c(=O)n12,0.705%
21,Cc1nnc(NC(=O)Nc2ccc(Cl)c(Cl)c2)s1,95.2% (active)
22,Cc1cc(N/N=C\c2ccc(Br)cc2)nc(-n2nc(C)cc2C)n1,35.8%
23,Cc1cc(C)cc(NC(=O)Cn2cnc3c(nnn3Cc3ccc(F)cc3)c2=O)c1,64.8% (active)

row,Structure (SMILES),inhibition
1,Cc1cccc(C(=O)N2CCCC(Nc3ccc(C(C)C)cc3)C2)n1 (stereo unspecified),-5.26%
2,Oc1cccc(/C=N/Nc2ccc(Cl)nn2)c1O,68.6% (active)
3,CC(C)c1nccn1S(=O)(=O)c1cc([N+](=O)[O-])ccc1Cl,25.4%
4,CCCc1cc(=O)[nH]c(SCC(=O)OCc2ccccc2)n1,18.4%
5,COc1ccccc1C(=O)NCC(=O)NCCSc1ccc(Br)cc1,12.7%
6,O=C(CSc1nc2ccc(Nc3nc(N4CCOCC4)nc(N4CCOCC4)n3)cc2s1)NCc1ccco1,20.3%
7,O=C(N/N=C/c1sc(N2CCCCC2)nc1-c1cccs1)c1cccnc1,57.4% (active)
8,COc1ccc(S(=O)(=O)Nc2ccc3cn[nH]c3c2)cc1[N+](=O)[O-],0.751%
9,Cc1ccc(-c2nc(-c3ccncc3)no2)c(C)c1,-116%
10,Oc1ccccc1CN1CCN(C(c2ccccc2)c2ccccc2)CC1,19.1%
11,CCOC(=O)N1CCN(C(=O)CSc2nc(=O)n3cccc(C)c3n2)CC1,-0.597%
12,O=C(Nc1ccc(C(=O)N2CCOCC2)cc1)Nc1cccc(C(F)(F)F)c1,54.6% (active)
13,C=CCSc1nnc(NC(=O)c2ccc(NC(C)=O)cc2)s1,-18.8%
14,O=c1oc2ccccc2c(CNc2ccccc2)c1[N+](=O)[O-],7.52%
15,CCOCCCNC(=O)C1(O)c2cc(Br)ccc2NC(=O)N1c1ccc(C)c(C)c1 (stereo unspecified),18.7%
16,CC1(C(=O)NNC(=S)NCC2CCCO2)CC1(Cl)Cl (stereo unspecified),9.98%
17,Cc1cccc2cc(CN(Cc3nnnn3Cc3ccccc3)C3CCCC3)c(=O)[nH]c12,13.2%
18,Cc1ccc(C)c(C(=O)N2CCC(n3nccc3NC(=O)C3CC3)CC2)c1,13.7%
19,O=C(Nc1cccnc1)c1ccc(Cl)c([N+](=O)[O-])c1,-11.2%
20,Cc1nc(Nc2ccc3c(c2)OCCO3)c2nnn(Cc3ccccc3Cl)c2n1,32.4%
21,COc1ccc(C(=O)C2CCCN(Cc3cccn3-c3ccccn3)C2)c(C)c1 (stereo unspecified),46.4%
22,O=C(/C=C/Sc1ncn[nH]1)c1ccc(Cl)cc1,97.6% (active)
23,COc1cc(OC)c(/C=N/NC(=O)c2ccc([N+](=O)[O-])cc2)cc1Br,46.6%

row,Structure (SMILES),inhibition
1,CC(C)c1ccc(-c2noc(C3CCCN(S(C)(=O)=O)C3)n2)cc1 (stereo unspecified),2.01%
2,CSc1nnc(NC(=O)c2nc(S(=O)(=O)Cc3ccc(C)cc3)ncc2Cl)s1,98.2% (active)
3,CCCN(CCC)S(=O)(=O)c1ccc(C(=O)NNC(=O)c2cc(OC)c(OC)c(OC)c2)cc1,-7.78%
4,O=C(CCCN1C(=O)/C(=C\c2ccco2)SC1=S)Nc1cccc2ccccc12,86.5% (active)
5,Cc1nc(Nc2ccccc2F)c2nnn(Cc3ccccc3Cl)c2n1,4.88%
6,O=C(CN1C(=O)/C(=C\c2ccccc2F)SC1=S)Nc1nc2ccccc2s1,-22.4%
7,COC(=O)c1sccc1NC(=S)Nc1ccc(C)cc1,-1.32%
8,Nc1cccc(-c2cc(-c3ccccc3)nc(-c3cccc(N)c3)n2)c1,65% (active)
9,COc1ccc(CNC(=O)C2CCCC2)cc1,1.84%
10,Cc1ccccc1C(CC(=O)c1cccs1)C(C#N)C#N (stereo unspecified),75.4% (active)
11,CCOc1ccc(NC(=O)CSc2nncn2C)cc1,6.1%
12,C/C(CC(=O)Nc1ccc(N(C)C)cc1)=N\NC(=O)c1ccccc1F,11.6%
13,Cc1noc(C)c1C(=O)NCC1COc2ccccc2O1 (stereo unspecified),26.4%
14,C/C(=N\N=C(N)N)c1ccc(Cl)cc1,52% (active)
15,CCCn1c(N)c(C(=O)CSc2nnc3n2CCCCC3)c(=O)[nH]c1=O,2.64%
16,O=C(NC(=S)Nc1ccc(Cl)cc1Cl)C1CC1,-39.2%
17,Cc1c(Cl)c([N+](=O)[O-])nn1Cc1ccc(C(=O)N/N=C\c2cc(Cl)ccc2O)o1,68.9% (active)
18,COc1ccccc1NC(=O)c1cc(Cl)nc2ccccc12,-6.72%
19,CCOc1cc(N2CCOCC2)c(OCC)cc1NC(=O)COc1cccc(Cl)c1,-4.41%
20,COc1ccc(/C=C2\SC(=S)N(CCC(=O)Nc3ccccn3)C2=O)cc1OC,76.7% (active)
21,COC(=O)C1=C(N)Oc2cc(C)[nH]c(=O)c2C1c1ccc(Cl)cc1 (stereo unspecified),-16.2%
22,COc1c(N2CCN(C(=S)Nc3ccccc3F)C(C)C2)c(F)cc2c(=O)c(C(=O)O)cn(C3CC3)c12 (stereo unspecified),-14.1%
23,CCSc1nc(O)c(C(c2cccc(OC)c2)c2c(O)nc(SCC)[nH]c2=O)c(=O)[nH]1,-27.3%

row,Structure (SMILES),inhibition
1,CCCc1nc2oc3c(OCC)ncnc3c2c2c1COC(C)(C)C2,-1.2%
2,Cc1[nH]c(=O)c(C(=O)/C=C/c2ccccc2)c2c1CCCC2,70.9% (active)
3,CCn1nccc1C(=O)Nc1ccc(Cl)c(Cl)c1,28.3%
4,COc1cc(C(C)=O)ccc1OC(C)C(=O)Nc1ccc(S(=O)(=O)N2CCCC2)cc1 (stereo unspecified),9.67%
5,CC1(C(=O)OCC(=O)Nc2ncc(Cl)cc2Cl)CC1(Cl)Cl (stereo unspecified),-3.51%
6,CCN(Cc1cc2cc(C)ccc2[nH]c1=O)S(=O)(=O)c1ccccc1,22.4%
7,COc1ccccc1-c1sc2ccccc2c1-c1ccc(Br)nc1,1.19%
8,C/C(=N\Nc1ccc([N+](=O)[O-])cc1)c1ccc(-n2nncc2C(C)(C)C)cc1,22.2%
9,O=S(=O)(Nc1cccc(-c2ccc(N3CCOCC3)nn2)c1)c1ccc(Cl)c(Cl)c1,-21.1%
10,CCOC(=O)N1CCN(CCC(=O)Nc2cc(OC)ccc2OC)CC1,-21.2%
11,COc1ccc(NC(=O)CN(C)C(=O)c2cc(-c3ccc(C)o3)nc3ccccc23)cc1,30.3%
12,S=C(NCc1cccnc1)Nc1ccc(Cl)cc1Cl,4.36%
13,CN1C(=O)[C@H]2[C@@H](/C=C/c3ccccc3)N3C(=O)CN(Cc4ccc(-c5ccccc5)cc4)C(=O)[C@@]3(C)[C@H]2C1=O,22.2%
14,CN(C)Cc1c(C(=O)N/N=C/c2ccccc2OCc2ccc(F)cc2)nnn1-c1nonc1N,14.6%
15,COc1cccc(OC)c1C(=O)Nc1ccc2c(c1)n(C)c(=O)n2C,6.22%
16,COc1ccc(-c2nc(-c3ccccc3)no2)c(OC)c1,58.4% (active)
17,CC1O[C@H](OC2C(COC3OC(CO)C(O)[C@H](O)C3O)OC(OC3CC[C@]4(C)C(CC[C@@]5(C)[C@@H]4C=C[C@]46OC[C@@]7(CCC(C)(C)C[C@H]74)C(O)C[C@@]56C)C3(C)C)C(O)C2O)C(O)C(O)C1O (stereo partly specified),-4.59%
18,Cc1nnc(N/N=C/c2ccccn2)[nH]c1=O,78.6% (active)
19,O=C(CCNc1n[nH]c(=O)[nH]c1=O)N/N=C\c1ccc(Br)cc1,9.18%
20,CC1CCN(CC(=O)Nc2nccs2)CC1,32.3%
21,COC(=O)c1sc(SC)c(S(=O)(=O)C(C)C)c1N/N=C(\C#N)S(=O)(=O)c1ccccn1,9.73%
22,O=C(Nc1ccc2sc3ccccc3c(=O)c2c1)c1ccccc1Cl,-48%
